# Measurements as given in PubChem BioAssay (NCI).
# About 83,000 compounds went through this panel and 20% of them were active in at least one assay; those are over-represented in the sample as a whole.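 The test compound was applied at a single concentration to cells in 96-well plates for 48 hours, and percent growth was recorded.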 The source made the active and inactive calls.
# Test system: SK-OV-3 ovarian
# Assay: NCI-60 one-dose screen, 48 h (100 = growth as untreated, 0 = no growth, -100 = all killed)
# Conditions: 10 µM unless noted
# Protocol: Growth inhibition of the SK-OV-3 human tumor cell line is measured as a screen for anti-cancer activity. Cells are grown in 96 well plates and exposed to the test compound for 48 hours. Compounds are tested at a single concentration, which is 10^-5 M for most compounds. The reported endpoint is percent growth (GI% or GIPRCNT), where numbers from 0 - 100% represent growth inhibition, and numbers from -100% - 0 represent cell death. For example, a value of 40 represents 60% growth inhibition. A value of 0 means no net growth occurred over the course of the experiment. A value of -40 indicates 40% of cells at the beginning of the experiment died by the end of the experiment. A value of -100 means all cells are dead at the end of the experiment.
# NCI-60 Human Tumor Cell Lines Screen was performed using the standard one-dose NCI protocol, which is described in more detail at https://dtp.cancer.gov/discovery_development/nci-60/default.htm.
# Compounds with GIPRCNT values below 10 were considered active. Activity score was based on GIPRCNT using the following formula: […]
# Score is 0 for GIPRCNT values of 100 or above, 50 for GIPRCNT values of 0, and 100 for GIPRCNT values of -100.
row,Compound,growth
1,C=CCn1c(SCC(=O)c2ccc(OC)cc2)nnc1-c1ccc(OC)cc1,105% (inactive)
2,CCN1C(=O)N(CC)C2SC(N/N=C/C=C/c3ccccc3OC)=NC21 (stereo not given),52.8% (inactive)
3,O=C(CCCCCCN1CC(=O)N2[C@@H](c3ccc(Cl)c(F)c3)c3[nH]c4ccccc4c3C[C@H]2C1=O)NO,81.8% (inactive)
4,CCOC(=O)C1=C(C)N=C2Sc3ccccc3N2C1c1ccccc1 (stereo not given),125% (inactive)
5,COc1ccc([C@@H]2[C@@H](O)C(=O)N2c2cc(OC)c(OC)c(OC)c2)cc1,37.2% (inactive)
6,C#C[C@]1(O)CC[C@H]2[C@@H]3CC=C4c5sc(C6CCOCC6)nc5CC[C@]4(C)[C@H]3CC[C@@]21C,104% (inactive)
7,O=C(Nc1cccc(Cl)c1)Nc1nc2ccc(-c3cccc4ccccc34)cc2s1,66.8% (inactive)
8,COc1ccc([C@@H]2[C@@H](O)C(=O)N2c2cc(OC)c(OC)c(OC)c2)cc1Cl,23.9% (inactive)
9,N#C/C(=C\c1ccc(N2CCCCC2)cc1)C(=O)Nc1sc2c(c1C#N)CCC2,96.6% (inactive)
10,IP(CCCSc1n(Cc2ccc3ccccc3c2)c(-c2ccccc2)c(-c2ccccc2)[n+]1Cc1ccc2ccccc2c1)(c1ccccc1)(c1ccccc1)c1ccccc1,29.4% (inactive)
11,COc1cc(/C=N/n2cnc3oc(-c4ccccc4)cc3c2=N)cc(CN2CCCC2)c1O,93.9% (inactive)
12,COc1ccc(C(=O)n2cc(C=O)c3ccccc32)cc1,133% (inactive)
13,CC(C)C(=O)Nc1ccc(-c2nc(-c3cccc(O)c3)c(-c3ccnc(Br)c3)[nH]2)cc1,54.5% (inactive)
14,CCOC(=O)c1c(NCC(=O)Nc2cccc(Cl)c2)sc2c1CCCC2,84.2% (inactive)
15,O=C(COc1cccc2cccnc12)Nc1ccc(C(=O)/C=C/c2ccc(Cl)cc2)cc1,105% (inactive)
16,CCn1c2ccc(/C=N/OCCCN(C)C)cc2c2cc(/C=N/OCCCN(C)C)ccc21,109% (inactive)
17,COc1cc(-c2nc(SCc3ccc(C)cc3)[nH]c(=O)c2C#N)ccc1OCc1ccccc1,108% (inactive)
18,CN(c1ccc(F)cc1)S(=O)(=O)c1ccc(-c2cnc(C3CC3)o2)cc1,72.1% (inactive)
19,CC(C)(C)n1nnnc1C(Nc1nccs1)c1cc2cccc3ccc4cccc1c4c32 (stereo not given),109% (inactive)
20,CCOC(=O)C1=C(C)Nc2nc3ccccc3n2C1c1cccc(Br)c1 (stereo not given),93.6% (inactive)

row,Compound,growth
1,COc1ccc(-c2nnc(SCc3ccc(O)c4ncccc34)o2)cc1,51.7% (inactive)
2,Cc1ccc(C2CC(c3ccc(Nc4nc(NCCO)nc(Nc5ccc(Cl)cc5)n4)cc3)=Nc3c(N)nc(N)nc3N2)cc1 (stereo not given),114% (inactive)
3,CCc1ccc(NC(=O)N[C@@H](Cc2cc(F)cc(F)c2)C(=O)N[C@@H]2C(=O)N3CCC[C@H]3C(=O)N3CCO[C@H](C)[C@H]3C(=O)N[C@@H](CO)C(=O)N3C[C@H](C)C[C@H]3C(=O)O[C@H]2C)c(F)c1,26.3% (inactive)
4,CCNC(=O)Oc1ccc(/C(=C(/C)c2ccc(Cl)cc2)c2ccc(OCCN3CCCC3)cc2)cc1,106% (inactive)
5,N#C/C(=C\c1ccc(Cl)cc1Cl)C(N)=O,107% (inactive)
6,COc1cc(/C=N/Nc2ccnc3cc(Cl)ccc23)cc(OC)c1O,109% (inactive)
7,C/C(=C(/c1ccc(O)cc1)c1ccc(OCCN2CCCC2)cc1)c1ccc(Cl)cc1,76.7% (inactive)
8,NC(=O)N1N=C(c2cc3ccccc3oc2=O)CC1c1cn(-c2ccccc2)nc1-c1ccc(Cl)cc1 (stereo not given),75.6% (inactive)
9,COc1cc(/C=C2\SC(=O)NC2=O)ccc1OCC(=O)Nc1ccc(C(=O)/C=C/c2cc3ccccc3nc2Cl)cc1,104% (inactive)
10,CC1(C)CC[C@]2(C(=O)O)CC[C@]3(C)C(=CCC4[C@@]5(C)C[C@@H](O)[C@@H]6OC(c7cccc([N+](=O)[O-])c7)OC[C@@]6(C)C5CC[C@]43C)C2C1 (stereo not given in full),105% (inactive)
11,NNC(=O)c1sc2nc(-c3cnccn3)cc(-c3cccs3)c2c1N,92.1% (inactive)
12,CC(=O)NC(C)(C)C(=O)N1CCC[C@H]1C(=O)NC(C)(C)C(=O)N[C@@H](C)C(=O)NC(C)(C)C(=O)N[C@@H](C)C(=O)N[C@@H](CCC(N)=O)C(=O)NC(C)(C)C(=O)N[C@H](C(=O)NC(C)(C)C(=O)NCC(=O)N[C@@H](CC(C)C)C(=O)NC(C)(C)C(=O)N1CCC[C@H]1C(=O)N[C@H](C(=O)NC(C)(C)C(=O)NC(C)(C)C(=O)N[C@@H](CCC(N)=O)C(=O)N[C@@H](CCC(N)=O)C(=O)N[C@H](CO)Cc1ccccc1)C(C)C)C(C)C,74% [4.25 µM] (inactive)
13,COc1ccc([C@H]2c3[nH]c4ccccc4c3C[C@@H]3C(=O)N(C4CCN(Cc5ccccc5)CC4)CC(=O)N23)c(OC)c1,93% (inactive)
14,CCCCOc1ccc(S(=O)(=O)N2CCN(c3nccc(N4CCOCC4)n3)CC2)cc1,12.8% (inactive)
15,CN1C(=O)N(C)C2Nn3c(s/c(=C\c4ccccn4)c3=O)=NC21 (stereo not given),114% (inactive)
16,C=C(C)C(=O)O[C@H]1C[C@@]2(C)OC(=CC2=O)/C(C)=C\[C@H]2OC(=O)C(=C)[C@H]12,77% (inactive)
17,COc1ccccc1/C=C/C(=O)c1nnn(-c2ccc(C(=O)O)cc2)c1C,106% (inactive)
18,Cc1cccc(NC(c2cc3cccc4ccc5cccc2c5c43)c2nnnn2C(C)(C)C)c1C (stereo not given),77.4% (inactive)
19,Oc1ccc(CSc2nnc(-c3ccccc3)n2-c2ccccc2)c2cccnc12,9.62% (active)
20,CCNC(=O)Oc1ccc(/C(=C(/C)c2ccc(Cl)cc2)c2ccc(OCCN(C)C)cc2)cc1,94.2% (inactive)
